Compounds with a hit are over-represented: about 3.3% of the library has one in this group of screens.
PI5P4Ka inh: PI5P4K alpha (human) kinase inhibition | P48426 | PI5P4Kalpha enzyme, ADP-Glo luminescence, 60 min; hits give low values | max response, % | hit rate 1.2% among 330,000; active = max response of -50% or lower; inconclusive = between -30% and -50%; inactive = -30% or higher; note: value at the top dose of about 77 µM
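Luminescence from ADP-Glo served as readout of PI5P4Kalpha activity in a qHTS format. Reaction: enzyme, substrate, compound, ATP at 5 microM final, 60 min at RT.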
USP1-UAF1 inh: blocks the human USP1/UAF1 deubiquitinase complex. Potency, µM (titrated, usually from 57.1 µM), without a hit: at the highest dose activity change, negative = inhibition, most hits filed as inhibitors. O94782. hit rate 0.23% among 390,000. AID 743255. recombinant USP1/UAF1, Ub-Rhodamine cleavage fluorescence; note: potency is the fitted concentration of half-maximal effect; nearly all actives have a fitted effect of over 60% in size
Target sequence (O94782 whole entry, looked up): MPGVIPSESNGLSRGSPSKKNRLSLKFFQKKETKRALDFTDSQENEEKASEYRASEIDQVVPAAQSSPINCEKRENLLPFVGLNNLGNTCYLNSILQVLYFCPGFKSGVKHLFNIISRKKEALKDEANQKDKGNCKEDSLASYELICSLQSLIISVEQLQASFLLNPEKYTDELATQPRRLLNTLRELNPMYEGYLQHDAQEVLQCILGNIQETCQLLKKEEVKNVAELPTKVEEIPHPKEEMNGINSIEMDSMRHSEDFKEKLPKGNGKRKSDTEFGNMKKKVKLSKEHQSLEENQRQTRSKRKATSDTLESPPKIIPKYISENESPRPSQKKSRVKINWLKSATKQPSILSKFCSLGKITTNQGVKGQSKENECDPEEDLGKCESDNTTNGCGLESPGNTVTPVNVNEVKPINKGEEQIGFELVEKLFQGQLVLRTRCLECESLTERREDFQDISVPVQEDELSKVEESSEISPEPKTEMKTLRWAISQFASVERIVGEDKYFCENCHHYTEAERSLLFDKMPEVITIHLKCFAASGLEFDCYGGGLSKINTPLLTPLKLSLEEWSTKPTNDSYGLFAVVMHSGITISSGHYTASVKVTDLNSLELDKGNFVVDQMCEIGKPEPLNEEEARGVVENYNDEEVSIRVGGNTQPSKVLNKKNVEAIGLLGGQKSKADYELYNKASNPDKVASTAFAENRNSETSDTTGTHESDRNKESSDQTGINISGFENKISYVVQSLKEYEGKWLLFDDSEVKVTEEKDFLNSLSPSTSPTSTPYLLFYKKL
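USP1/UAF1 complex at 1 nM was preincubated with compound for 15 min at room temperature, then Ub-Rho substrate (150nM final) was added. Fluorescence (480/540 nm) was read kinetically, 6 reads every 60 seconds.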
WRN inhibitor: WRN helicase (human) inhibition | WRN helicase unwinding, fluorescent forked duplex, kinetic | Potency, µM (titrated, usually from 114 µM), for inactives: at the top dose activity change, negative = inhibition, most hits filed as inhibitors | Q14191 | hit rate 0.46% among 360,000; note: potency is the fitted concentration of half-maximal effect; nearly all actives have a fitted effect of over 55% in size
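WRN at 20 nM final preincubated with compound 15 min at room temperature; reaction started with 100 nM fluorophore/quencher forked duplex oligonucleotide and 2 mM ATP final. Unwinding followed kinetically by red fluorescence (ex 525, em 598 nm).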
PLK1 PBD block: inhibitors of human PLK1 polo-box domain binding. P53350. Plk1 PBD binding of FITC phosphopeptide, fluorescence polarization. Potency, µM, without a hit: max response, negative = inhibition, actives largely listed as inhibitors. hit rate 2.8% among 360,000; note: potency is the fitted concentration of half-maximal effect; series mostly up to about 57 µM; nearly all actives have a fitted effect of over 65% in size
USP2a inh: blocks human ubiquitin-specific protease USP2a; O75604; USP2 core, Ub-CHOP2 coupled fluorogenic reporter, 485/531; Potency, µM (titrated, usually from 38.3 µM), for the others: at the highest dose activity change, negative = inhibition, most hits filed as inhibitors; hit rate 0.01% among 330,000;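 note: potency is the fitted concentration of half-maximal effect; plate controls were DMSO wells for no effect and full inhibition by NEM control for full effect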
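Cell-free coupled assay: 10nM USP2 core preincubated 30min RT with compound in Tris-HCl pH 8.0/CaCl2/CHAPS buffer, then 25nM Ub-CHOP2 and 25nM reporter substrate; fluorescence (Ex 485/Em 531) read after 60min RT, normalized to NEM inhibition, concentration-response curves fitted.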
Numbers without * were called inactive; ? = inconclusive; / = no result shown; [ ] = another dose, or the depositor's remark. Unless noted, calls come from the whole dose curve; as a rule, active = well fitted curve in the direction sought with a large enough effect; inconclusive = small, poorly fitted or top-dose-only effect, or another doubt; inactive = no such curve, though single readings can be large; an effect the other way counts as inactive or inconclusive. Unless noted, % is set by controls: 0 for no effect and ±100 for the full control effect.

SMILES	PI5P4Ka inh	USP1-UAF1 inh	WRN inhibitor	PLK1 PBD block	USP2a inh
c1ccc(Cc2nnc3sc(-c4ccncc4)nn23)cc1	/	2%	8%	?	-1%
O=C(Nc1c(-c2ccc3c(c2)OCO3)[nH][nH]c1=O)c1ccccc1	-21	/	-33%	13µM*	/
NC(=S)N=Nc1c(O)cc(O)c2[nH]c(=O)ccc12	-72*	18µM*	16µM*	7.5µM*	/
N=C1/C(=C/c2ccc(-c3cccc(C(=O)O)c3)o2)C(=O)N=C2SC(CC(=O)N3CCOCC3)=NN12	-83*	-21%	22µM*	30µM*	2%
CCOc1ccc(/C=C/C(=O)c2cc(Br)ccc(=O)c2O)cc1	?	?	?	?	-5%
CCOC(=O)C1CCN(c2nc3c(S(=O)(=O)c4ccccc4)nnn3c3ccc(Cl)cc23)CC1	/	2%	/	/	/
CC(C)OC(=O)CN1C(=O)S/C(=C/c2ccc(N3CCCCC3)o2)C1=O	/	?	-11%	33%	-1%
CCCCCCC(=O)N(O)C1CC(=O)N(c2ccc(C)cc2)C1=O (centres undefined)	-11	-14%	-4%	27µM*	3%
CCC(C)(C)C1CCc2c(sc(NC(=O)c3ccccc3C(=O)O)c2C#N)C1 (centres undefined)	?	?	-35%	27µM*	-9%
CC(=O)N1c2ccc(S(=O)(=O)NCCC(=O)N3CCCC(C)C3)cc2CC1C (centres undefined)	?	-28%	3%	24µM*	3%
Fc1cccc(-c2csc(-c3ccno3)n2)c1	1	-21%	5%	?	-1%
CC(Sc1nc(NCc2ccccc2)nc(N(C)C)n1)C(=O)Nc1ccccc1 (centres undefined)	/	-9%	-14%	-2%	1%
O=C1CSC(=S)N1N=Cc1ccc2c(c1)OCO2	-51*	-10%	?	0%	/
CCOc1cc(/C=C(/C#N)C(=O)Nc2ccc(OC)cc2)ccc1OCc1ccc(C(=O)O)cc1	-4	-27%	-21%[11.6 µM]	27µM*	0%
O=C1SCCC1NS(=O)(=O)c1ccccc1[N+](=O)[O-] (centres undefined)	0	-9%	-4%	19µM*	-1%
CCOc1ccc(CN2C(=O)c3ccccc3Sc3ccc(C(=O)OC)cc32)cc1	/	-26%	/	/	/
CCC(/C=C1\Sc2ccc(OC)cc2N1CCO)=C\c1sc2ccc(OC)cc2[n+]1CCO	-78*	-5%	50µM*	?	2%
CCOc1ccccc1N(C)C(=O)Cn1cnc2onc(-c3ccc(F)cc3)c2c1=O	/	-30%	/	/	/
C[C@]12c3[nH]c4cc(-c5ccco5)ccc4c3CCN1C(=O)[C@@H](CC(=O)NCCC1=CCCCC1)C[C@@H]2C(=O)N1CCCCC1	?	-21%	-4%	21µM*	1%
COc1cccc(CN(C)Cc2cc(=O)oc3cc(O)c(Cl)cc23)c1	-78*	-5%	-1%	-4%	0%
Cc1cccc(NC(=O)CCC(=O)OCC(=O)c2ccc(Oc3ccc([N+](=O)[O-])cc3)cc2)c1	-24	-11%	-14%[57.1 µM]	11µM*	0%
O=C(c1ccc(S(=O)(=O)Cc2cc(F)ccc2F)c([N+](=O)[O-])c1)N1CCCC1	1	-6%	?	11µM*	-1%
COc1ccc(N=Nc2ccc(N)nc2N)cc1	-15	-15%	-12%	-6%	1%
C#CCOCCOCCOCCNc1nc(N2CCN(C(=O)CCCCCCCCCCNC(=O)[C@H](CCCCN)n3cc(CCO)nn3)CC2)nc(N2CCN(C(=O)CCCCCCCCCCNC(=O)[C@H](CCCN=C(N)N)n3cc(C[C@@H](C)CC)nn3)CC2)n1	-66*	?	35µM*	5%	?
CCn1cc2nc(SCc3ccc(F)cc3)n(CCc3ccccc3)c(=O)c2n1	/	-12%	/	/	/
SMILES	PI5P4Ka inh	USP1-UAF1 inh	WRN inhibitor	PLK1 PBD block	USP2a inh
COc1cc2c(cc1OC)C1=NC(=O)CN1C(SCc1ccccc1)=N2	-22	-1%	-32%	27µM*	0%
O=C(CSc1nc2scc(-c3ccco3)c2c(=O)n1-c1ccccc1)N1CCOCC1	/	-9%	-3%	-4%	-1%
CCc1cccc(NC(=O)C(c2ccccc2)N2Cc3ccccc3C2=O)c1 (centres undefined)	/	-20%	/	/	/
CCN(CC)CC(O)CCCCCCCCC(=O)OC (centres undefined)	-7	-5%	-2%	6%	-1%
CS(=O)(=O)N1Cc2ccccc2CC1C(=O)OCC(=O)NCc1ccccc1 (centres undefined)	?	1%	?	7%	0%
Cc1ccccc1CNC(=O)C(=O)NCC(c1cccs1)S(=O)(=O)c1ccc(Cl)cc1 (centres undefined)	/	-25%	/	/	/
COc1cccc2cc(-c3cc(=O)oc4cc(C)c(OCC(C)=O)cc34)oc12	0	-14%	0%	17µM*	2%
COc1ccc(-c2cc(C(F)(F)F)n3nc(C(=O)O)c(Cl)c3n2)cc1OC	/	-27%	/	/	/
NS(=O)(=O)c1ccc(N/N=C/c2ccc(C(=O)O)cc2)c([N+](=O)[O-])c1	-14	-21%	-14%	5%	-2%
S=C(NCC1CCCO1)c1ccc(Br)cc1 (centres undefined)	-18	-5%	-16%	12µM*	-1%
O=C1N=C(N2CCOCC2)S/C1=C1\C(=O)N(Cc2ccccc2)c2ccc(Br)cc21	/	/	/	/	0%
Cc1ccc(NS(=O)(=O)c2cnc(N)nc2)c(C)c1	/	-15%	/	/	/
OCCN1CCN(C(=S)c2ccc(Cl)cc2)CC1	-16	3%	-20%	6.7µM*	-1%
O=C(COC(=O)c1ccccc1O)NCCCc1ccccc1	-6	3%	-5%	30µM*	0%
Cc1cc(/C=C2/C(=N)N3C(=NC2=O)SN=C3S(C)(=O)=O)c(C)n1-c1ccc(F)cc1	-64*	-13%	-11%	?	0%
COc1ccc(C(=O)C[n+]2ccccc2C)cc1	-25	-11%	-15%	6µM*	3%
CCc1cccc(C)c1NC(=O)c1cc(S(=O)(=O)N2CCN(c3ccccc3)CC2)ccc1F	/	-24%	/	/	/
COc1ccc(-c2onc(C)c2C)cc1S(=O)(=O)NCc1ccc(C)o1	/	14%	/	/	/
O=C(Nc1n[nH]c(=S)s1)c1ccco1	-61*	-13%	-8%[11.6 µM]	?	2%
Cc1c(Cc2ccc3c(c2)OCO3)sc(NC(=O)c2cccc3ccccc23)c1C(N)=O	-7	-31%	-5%	6µM*	0%
O=C(O)c1cc(N2C(=O)C=CC2=O)cc(N2C(=O)C=CC2=O)c1	-78*	-7%	8.9µM*	2.7µM*	/
O=c1[nH]c(/C=C/c2cccc([N+](=O)[O-])c2)c([N+](=O)[O-])c(=O)[nH]1	-67*	?	-5%[11.6 µM]	-5%	-2%
CCN(CC)C(=O)c1sc(NC(=O)c2cc(-c3ccc(C)s3)nc3ccccc23)c(C(=O)OC)c1C	-3	-26%	-1%	15µM*	1%
O=C(COc1ccc(Cl)cc1)NCC(c1ccco1)S(=O)(=O)c1ccc(Cl)cc1 (centres undefined)	/	9%	/	/	/
CC(C)Oc1ccc(CNC(=O)c2ccc3nc(C(C)C)oc3c2)cc1	/	-30%	/	/	/
Cc1ccc2c(C)c(C(=O)N(Cc3ccc(N(C)C)cc3)Cc3ccco3)oc2c1C	/	1%	/	/	/
CCC(=O)N1c2ccc(S(=O)(=O)CCC(=O)NCc3ccc4c(c3)OCO4)cc2CC1C (centres undefined)	-1	-1%	3%	24µM*	1%
COC(CNC(=O)c1cc(C)nn1-c1ccccc1)OC	-8	1%	-2%	24µM*	2%
COc1ccc(CCC(=O)NCc2ccc3c(c2)OCO3)cc1	-1	-4%	-1%	-25%	2%

Screening data: PubChem BioAssay, National Center for Advancing Translational Sciences (NCATS)
